Assay results as given in the supplement of paper PMC7380943.

Assays:
[1] = system: CLZ3 (HCA2 human fibroblast dual HR-NHEJ reporter); experiment: NHEJ repair efficiency (GFP+ cells) relative to control (log10 fold); higher = more non-homologous end joining; settings: 5 µM; doxycycline 0.5 ug/mL
[2] = system: CLZ3 (HCA2 human fibroblast dual HR-NHEJ reporter); experiment: HR repair efficiency (tdTomato+ cells) relative to control (log10 fold); higher = more homologous recombination; settings: 5 µM; doxycycline 0.5 ug/mL
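Throughout, for HR repair efficiency (tdTomato+ cells) relative to control: compound given one day before doxycycline, which switches on I-SceI endonuclease expression to create double-strand breaks within the integrated reporter.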
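Throughout, for NHEJ repair efficiency (GFP+ cells) relative to control: compound given one day ahead of doxycycline, which switches on I-SceI endonuclease to cut the chromosomally integrated reporter and create DSBs.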

Structure (SMILES) | NHEJ repair efficiency (log10) [1] | HR repair efficiency (log10) [2]
C=C[C@H]1[C@H](O[C@@H]2O[C@H](CO)[C@@H](O)[C@H](O)[C@H]2O)OC=C(C(=O)OC)[C@H]1CCOC(=O)c1cc(O)c(O)c(O)c1 [Cornuside] | 0.0361 | 0.162
COc1ccc(-c2oc3cc(O)cc(O)c3c(=O)c2O)cc1 [Kaempferide] | -0.0948 | -0.167
Oc1ccc2c(c1)OC[C@]1(O)Cc3cc(O)c(O)cc3[C@H]21 [Brazilin] | -0.0322 | -0.00638
COc1ccc(CCO[C@@H]2O[C@H](CO[C@@H]3OC[C@H](O)[C@H](O)[C@H]3O)[C@@H](OC(=O)/C=C/c3ccc(O)c(OC)c3)[C@H](O[C@@H]3O[C@@H](C)[C@@H](O)[C@@H](O)[C@H]3O)[C@H]2O)cc1O [Angoroside C] | 0.0985 | 0.3
O=C(O)c1cc(O)c2c(c1)C(C1c3cc(CO)cc(O)c3C(=O)c3c(OC4OC(CO)C(O)C(O)C4O)cccc31)c1cccc(OC3OC(CO)C(O)C(O)C3O)c1C2=O (stereo not drawn) [Sennoside D] | 0.274 | -0.297
O=C(/C=C/c1ccc(O)c2oc(-c3ccc(O)c(O)c3)cc12)O[C@H](Cc1ccc(O)c(O)c1)C(=O)O [Salvianolic Acid C] | -0.0345 | -0.0113
C[C@@H]1CC[C@@]2(OC1)O[C@H]1C[C@H]3[C@@H]4CC=C5C[C@@H](O[C@@H]6O[C@H](CO)[C@@H](O)[C@H](O[C@@H]7O[C@H](CO)[C@@H](O)[C@H](O)[C@H]7O)[C@H]6O[C@@H]6O[C@@H](C)[C@H](O)[C@@H](O)[C@H]6O)CC[C@]5(C)[C@H]4CC[C@]3(C)[C@H]1[C@@H]2C [Gracillin] | -0.154 | -0.0532
Cn1c(=O)c2nc[nH]c2n(C)c1=O [Theophylline] | 0.0481 | 0.0978
C=C(CCC=C(C)C)[C@H]1CC[C@]2(C)[C@@H]1[C@H](O)C[C@@H]1[C@@]3(C)CC[C@H](O)C(C)(C)[C@@H]3[C@@H](O[C@@H]3O[C@H](CO)[C@@H](O)[C@H](O)[C@H]3O)C[C@]12C [Ginsenoside Rk3] | 0.000935 | 0.0532
